Measurements taken from the supplement of paper PMC6555819.

How the values were obtained:
Assay in all cases: PBM binding z-score (relative to random genomic background probes); higher = stronger binding; sequences stand for … in GC…GCGATTGACAGCGTAGAATGAAGG
[1] = tested on: FXR:RXRa (NR concentration 270 nM, RXRa partner concentration 90 nM)
Procedure, shortened: (§1)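 Binding z-scores take random background probes as their reference. They come from custom Agilent 4×180K protein-binding microarrays incubated 1 h with ligand-free nuclear receptor dimers, with antibodies against each partner (one per run) detecting binding. Scanned fluorescence was regression-normalized.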

[2] = tested on: LXRa:RXRa (NR concentration 270 nM, RXRa partner concentration 90 nM)
Procedure, shortened: as §1

[3] = tested on: LXRa homodimer (NR concentration 270 nM)
Procedure, shortened: as §1

[4] = tested on: LXRb:RXRa (NR concentration 270 nM, RXRa partner concentration 90 nM)
Procedure, shortened: as §1

[5] = tested on: LXRb homodimer (NR concentration 270 nM)
Procedure, shortened: as §1

[6] = tested on: PPARa:RXRa (NR concentration 270 nM, RXRa partner concentration 90 nM)
Procedure, shortened: as §1

[7] = tested on: PPARg:RXRa (NR concentration 180 nM, RXRa partner concentration 90 nM)
Procedure, shortened: as §1

[8] = tested on: PPARg:RXRa 270nM:90nM, anti-RXR (NR concentration 270 nM, RXRa partner concentration 90 nM)
Procedure, shortened: as §1

[9] = tested on: PPARg:RXRa 30nM:10nM, anti-RXR (NR concentration 30 nM, RXRa partner concentration 10 nM)
Procedure, shortened: as §1

[10] = tested on: PPARg:RXRa 90nM:30nM, anti-RXR (NR concentration 90 nM, RXRa partner concentration 30 nM)
Procedure, shortened: as §1

Row | Sequence | PBM binding z-score [1] | PBM binding z-score [2] | PBM binding z-score [3] | PBM binding z-score [4] | PBM binding z-score [5] | PBM binding z-score [6] | PBM binding z-score [7] | PBM binding z-score [8] | PBM binding z-score [9] | PBM binding z-score [10]
1 | CCTCGGAGGACAGCAGGTCAGAGCTGTCCGCTTT | 0.494 | 0.589 | -0.357 | -0.0868 | -0.729 | 0.521 | -0.863 | -0.393 | -1.22 | -1.04
2 | TCAGACAGGTGAAGGTAACTCAAGTACGCAGTCG | 1.22 | 2.77 | 0.105 | 1.47 | 0.174 | 1.33 | 0.828 | 2.07 | 4.18 | 3.03
3 | CCTACTGGTCCATCAGGTCATTGATATCAACGTT | 1.32 | 1.8 | 2.15 | 2.01 | 0.36 | 1.88 | 0.421 | 1.34 | 0.261 | 0.824
4 | CGTCCAAGGGCAGAGAGGTCAGTGAATGCCGAGT | 1.75 | 1.84 | 0.628 | 1.59 | -0.506 | 2.5 | 0.642 | 1.19 | -0.361 | 0.293
5 | CATACAGGGTCAGCTAGACCAGAGTAGGGACGGC | 4.47 | 2.92 | -0.0625 | 2.14 | 0.336 | 4.07 | 3.27 | 3.06 | 0.824 | 1.87
6 | CGAACTAGGACAAGGACAGTGAATCTCCGCACGC | 0.182 | -0.241 | -0.152 | -0.655 | -0.538 | 0.455 | 1.22 | 0.612 | -0.234 | 0.216
7 | CAAACTAGGTCACCAAAGGTCAAAGTCGAATGAC | 7.53 | 8.61 | 8.25 | 7.82 | 3.21 | 6.74 | 10.1 | 8.27 | 6.41 | 8.55
8 | ACAGACAGGTGATGAAGGTAACTCTGGCTATCAT | -0.247 | -0.358 | -0.109 | -0.536 | -0.538 | -0.229 | 0.485 | -0.185 | 0.143 | 0.132
9 | CCTAGTTGGTCAGGAGGTCACAGACCGGATATGA | 4.08 | 3.46 | 1.53 | 3.38 | 0.251 | 4.41 | 3.79 | 4.28 | 1.81 | 3.37
10 | CAGCCTAGGTCAGGGCCACTATAGGAGGAACGTT | 1.85 | 1.24 | -0.48 | 0.816 | -0.559 | 2.18 | 1.36 | 1.27 | -0.111 | 0.592
11 | CTACCAAGGTGAAAAAGGTCGTTGATTACTATTC | 1.22 | 1.45 | 0.405 | 1.86 | -0.412 | 2.61 | 0.694 | 1.3 | 0.297 | 0.721
12 | CGAACTAGGTCAAGGACAGTGACTCTCCGCACGC | 3.47 | 2.28 | 0.349 | 1.58 | -0.267 | 4.79 | 7.35 | 6.66 | 3.92 | 6.28
13 | TCATATAGGTAAATGCTAGATGAAAGTCCGATCT | 0.267 | 0.34 | -0.249 | 0.68 | -0.163 | 1.06 | 1.06 | 1.99 | 3.6 | 2.79
14 | ACTCTTAGTTGAGACGAGGGCAACCGATAGGTTG | 0.56 | -0.132 | -0.317 | 0.037 | -0.519 | 0.348 | 0.499 | -0.0707 | -0.348 | -0.0252
15 | ACTATTAGTTGAGACGAGGACAACCGATAGGTTG | 0.431 | 0.148 | 0.167 | -0.324 | 0.49 | -0.169 | 0.659 | -0.132 | 0.0741 | 0.0272
16 | TTACCAAGGTGAGCTGAGGTCGCTGATCCAACTC | 1.17 | 0.578 | -0.612 | 0.416 | -1.44 | 1.52 | 0.0966 | 1 | -0.104 | 0.763
17 | CGTGCAAGGTCATAGGAGGTCAGTGAAGACAGAT | 7.84 | 7.38 | 4.92 | 6.31 | 1.2 | 5.98 | 6.01 | 6.37 | 2.92 | 5.01
18 | CCTACAGGGCCATCAGGTCATTGATATCAACGTT | 1.88 | 1.31 | 0.875 | 1.51 | -0.272 | 2 | 0.835 | 1.04 | 0.253 | 0.77
19 | TCATAAAGGTAAAAGGTGAAAGTCGGTGTGGTAA | 3.11 | 2.59 | 0.231 | 2.75 | 0.0475 | 5.08 | 6.24 | 6.25 | 6.38 | 6.73
20 | CGTCAAAGTTCTACTAAGGTAACGTAAAGCACGC | 1.91 | -0.151 | -0.14 | 0.0598 | -0.14 | 0.277 | 0.459 | 0.289 | 0.196 | 0.185
21 | TCTTGTAGTTCAAAGGTTAAGAAAGCCGAAGCCT | 4.09 | 4.39 | 1.23 | 3.51 | 0.628 | 5.16 | 7.14 | 7.29 | 7.28 | 7.39
22 | ACTCGGAGGACAAAGGTCAGATCTACGCCAGTGA | 4.14 | 4.18 | 1.82 | 3.46 | 1 | 4.65 | 7.02 | 6.8 | 5.45 | 6.92
23 | CCTAGTTGGTCAAGGTCACAAACGCTATAGGTAC | 3.97 | 3.32 | 1.64 | 3.45 | 0.933 | 3.93 | 3.16 | 3.43 | 1.09 | 2.53
24 | CCTTACGGGTCACTCCAGGATATAGCATCGGAGT | 4.88 | 5.8 | 0.346 | 2.94 | 0.014 | 4.08 | 3.39 | 3.49 | 1.08 | 2.48
